# Results published in PubChem BioAssay (NCI).
# About 83,000 compounds went through this panel and 20% of them were active in at least one assay; those are over-represented in the sample as a whole.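 For each line, cells grew in 96-well plates with the test compound present at a single concentration for 48 hours.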 Active and inactive are the calls of the source. Rule for the calls: active = growth percent below 10; inactive = the rest.
# System: K-562 leukemia
# Experiment: NCI-60 one-dose screen, 48 h (100 = growth as untreated, 0 = no growth, -100 = all killed)
# Details: 10 µM unless noted
row,Compound,growth
1,O=C1c2cccc3cccc(c23)C(=O)N1N1C(=O)c2cccc3c(N4CCOCC4)ccc(c23)C1=O,102% (inactive)
2,CCO/C=N/C1=C(C#N)C(c2ccc(OC)cc2)c2sc3c(F)cccc3c2O1 (stereo not given),15.1% (inactive)
3,Cc1ccc(CNc2ccc(Cl)cc2NCc2ccc(C)c(O)c2)cc1O,12.3% (inactive)
4,O=C(c1ccc(-c2nc(CSc3nc4ccccc4s3)no2)cc1)N1CCSCC1,36.6% (inactive)
5,C/C(=C(/c1ccc(Cl)cc1)c1ccc(OCCN2CCCC2)cc1)c1ccc(Cl)cc1,20.3% (inactive)
6,CC[C@]12C=CCN3CC[C@@]4(c5cc(NC(=O)CCC(=O)OCc6cn(Cc7ccc(F)cc7)nn6)c(OC)cc5N(C)[C@H]4[C@@](O)(C(=O)OC)[C@@H]1OC(C)=O)[C@@H]32,99.8% (inactive)
7,C=C(C)[C@@H]1CC[C@]2(C(=O)O)CC[C@]3(C)[C@H](CC[C@@H]4[C@@]5(C)C[C@@H](Cc6cn(CCO[C@@H]7O[C@H](COC(C)=O)[C@H](OC(C)=O)[C@H](OC(C)=O)[C@H]7OC(C)=O)nn6)[C@H](O)C(C)(C)[C@@H]5CC[C@]43C)[C@@H]12,53% (inactive)
8,C=CCn1c(SCC(=O)Nc2ccc(C(=O)/C=C/c3ccc(Cl)cc3)cc2)nnc1-c1cc(-c2ccc(S(N)(=O)=O)cc2)nc2ccccc12,71.1% (inactive)
9,CCOC(=O)C1=NN(c2ccccc2)C(=O)/C1=C\N1C(=O)CC(=O)NC1=S,98.2% (inactive)
10,CC12CCC3c4ccccc4CCC3(CO1)C2 (stereo not given),99.9% (inactive)
11,O=C1CC(N2C(=O)/C(=C/C(Cl)=C\c3ccc([N+](=O)[O-])cc3)SC2=S)C(=O)N1c1ccc(Cl)cc1 (stereo not given),6.26% (active)
12,CC1(C)c2[nH]c3ccccc3c2C[C@]2(C)[C@H]3CC=C4[C@@H]5C[C@@](C)(C(N)=O)CC[C@]5(C)CC[C@@]4(C)[C@]3(C)CC[C@@H]12,29.9% (inactive)
13,CCCCCOc1ccc(C(=O)/C(Br)=C/C(=O)O)cc1,60.1% (inactive)
14,CC(C)N1CCN(Cc2ccc3c(NNC(=O)c4ccccc4)nc4cc(F)ccc4n23)CC1,15.7% (inactive)
15,N#Cc1cccc(NC(=O)c2oc3ccccc3c2-c2cnn(-c3ccccc3)c2)c1,4.93% [50 µM] (active)
16,Cc1cccc(N2CCN(CC(O)COc3ccc(Cl)cc3)CC2)c1 (stereo not given),82.9% (inactive)
17,CCOC(=O)c1c(C)nc2c(c1N)CC(=O)N2Cc1cc(F)cc(Cl)c1,95.2% (inactive)
18,C[C@@H]1CCC[C@H]1CC(N)C(=O)O (stereo not given in full),99% (inactive)
19,O=CC1(C2(C=O)c3ccccc3-c3ccccc32)c2ccccc2-c2ccccc21,-13.6% (active)
20,O=C1Nc2ccc(I)cc2C1=O,107% (inactive)

row,Compound,growth
1,CN1CCN(c2ccc(NC(=O)c3nc4ccc5[nH]ncc5c4c4c3CCCC4)cc2C(F)(F)F)CC1,7.04% (active)
2,CN(C)C1CCN(Cc2ccc(NC(=O)c3cncc(C#Cc4cnc(N)c5ncccc45)c3)cc2C(F)(F)F)CC1,1.29% (active)
3,COc1ccc(C/C(C)=C(/c2ccc(OCCN3CCCCC3)cc2)c2ccc(OC(=O)NCc3ccccc3)cc2)cc1,-56.3% (active)
4,COc1ccccc1NC(=O)Cn1cc(CN2CCN(c3ccnc4cc(Cl)ccc34)CC2)nn1,83.8% (inactive)
5,N=C(N)c1ccc(-c2ccc(-c3ccc(F)cc3)o2)o1,-28.5% (active)
6,CN1C(=O)/C(=C/c2ccc(C(=O)Nc3ncc(Cc4ccc(Cl)cc4)s3)cc2)SC1=S,38.4% (inactive)
7,CCCCCC(=O)OCC(=O)O[C@@H]1C[C@]2(C(C)C)O[C@@]1(C)[C@@H]1CC[C@@H](C)[C@H]1[C@@H]2OC(=O)/C=C/c1ccccc1,42.3% (inactive)
8,CC(=O)N(N=Nc1ccccc1)c1cccc2ccccc12,89.5% (inactive)
9,COc1ccc(/C=C2\C(=O)N=C3N2NC(c2cc(Br)ccc2O)C=C(C)N3c2ccccc2)cc1 (stereo not given),97.3% (inactive)
10,CC(C)(C)[Si](C)(C)O[C@H]1C(=O)C=CN2CC=C[C@@H]12,105% [100 µM] (inactive)
11,C=C1C(=O)O[C@H]2[C@H]1CC/C(COC(=O)CSCCSCC(=O)OC/C1=C/CC[C@@]3(C)O[C@H]3[C@H]3OC(=O)C(=C)[C@@H]3CC1)=C\CC[C@@]1(C)O[C@@H]21,1.81% (active)
12,Brc1ccc2[nH]cc(-c3nonc3-c3c[nH]c4ccccc34)c2c1,10.4% (inactive)
13,COc1cccc(NC(=O)Cn2cc(CN3CCN(c4ccnc5cc(Cl)ccc45)CC3)nn2)c1,67.4% (inactive)
14,CCOc1ccc(NC(=O)CSc2oc(-c3ccccc3)nc2S(=O)(=O)c2ccc(F)cc2)cc1,65.9% (inactive)
15,O=C1Nc2ccc(Br)cc2/C1=N/c1n[nH]c(=S)s1,90.8% (inactive)
16,COc1ccc(C(=O)C2C(c3ccc(OC)cc3)CN(C)C23C(=O)Nc2ccccc23)cc1 (stereo not given),77.1% (inactive)
17,Cc1noc(C)c1C(=O)OCc1coc2ccccc2c1=O,36.5% (inactive)
18,C[C@]12CC[C@@H]3c4ccc(O)c([N+](=O)[O-])c4CC[C@H]3[C@@H]1CCC2=O,96.7% (inactive)
19,COc1cccc([C@H]2c3[nH]c4ccccc4c3C[C@H]3C(=O)N(CCCCCCC(=O)NO)CC(=O)N23)c1,27% (inactive)
20,CO/N=C(/C)c1ccc(NC(=O)CSc2nnc(-c3ccncc3)n2-c2ccccc2)cc1,91.6% (inactive)
